Most compounds without a hit are left out; they make up all but 2.8% or so of the library.
Shn3 3UTR inh = Schnurri-3 reporter inhibition in Clone20 osteoblasts. Clone20 osteoblast Shn3 3'UTR firefly luciferase, 24 h. inhibition, % at 12.5 µM. hit rate 0.52% among 360,000;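 active = mean inhibition of at least 75% with every replicate also reaching 75%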;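 also: 0% = median of neutral control wells and 100% = pilot-screen positive control compound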
CF NFkB inh = inhibitors of cystic fibrosis induced NF-kB; KKLEB NF-kB-GFP reporter, PAF-induced, GFP fluorescence overnight; inhibition, % at 5 µM; hit rate 0.86% among 360,000;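 active = at least 50% inhibition at 5 µM, scaled per plate between neutral and stimulator controls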;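 also: PAF is a Pseudomonas aeruginosa culture filtrate used as stimulus; plate controls were PAF-stimulated DMSO wells for no effect and unstimulated DMSO wells for full effect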
Peg3 prom inh-1 = inhibitors of Peg3 promoter; HeLa PEG-Prom luciferase reporter, luminescence, overnight; inhibition, % at 20 µM; hit rate 1.7% among 360,000; AID 588405;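 active = inhibition of at least 50% at 20 µM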
HIF-2a block = blocks HIF-2a reporter activity. 786-0 RCC cells HIF-2a reporter, luciferase luminescence, overnight. inhibition, % at 18.8 µM. hit rate 0.72% among 360,000;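 active = inhibition of the luminescence signal of 40% or more relative to plate controls, in a single-dose primary screen at 18.75 µM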
KKLEB tox = reduces viability of KKLEB cystic fibrosis airway cells; KKLEB CF airway cells viability, ATPlite luminescence, overnight; hits give low values; cells stimulated with P. aeruginosa culture filtrate; activity change (cytotoxicity), % at 5 µM; hit rate 0.36% among 360,000; AID 602141;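 active = corrected activity change at or below -50% at 5 µM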
MITF TRPM1 inh = inhibitors of MITF-driven TRPM1 promoter in melanoma cells; hit rate 0.83% among 330,000; AID 488899; inhibition, % at 12.5 µM; SK-MEL-5 TRPM1 promoter luciferase, 24 h;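 active = mean inhibition across replicates of 60% or more, whatever share of single replicates reaches that level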
Peg3 prom inh-2 = confirmation of Peg3 promoter inhibitors; inhibition, % at 20 µM; shares compounds with Peg3 prom inh-1; HeLa PEG-Prom luciferase reporter, luminescence, overnight; hit rate 84% among 1,300;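 active = at 20 µM dose, 40% or more inhibition averaged across four replicates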
* hit, by the source's call.

What do the screens show for `CCN1CCc2c(sc(NC(=O)c3ccc(S(=O)(=O)N4CCOCC4)cc3)c2C(=O)OC)C1`?
Shn3 3UTR inh: 17; CF NFkB inh: -23; Peg3 prom inh-1: 76*; HIF-2a block: 17; KKLEB tox: 1; MITF TRPM1 inh: 2; Peg3 prom inh-2: -20

How did NC(c1csc(NC(=O)Nc2ccccc2)n1)C1CCCCC1 (stereo not given) do in these assays?
Shn3 3UTR inh: -20; CF NFkB inh: 20; Peg3 prom inh-1: 48; HIF-2a block: -11; KKLEB tox: -4

How did CCCN1C(=O)/C(=C/c2ccc3c(c2)OCO3)NC1=S do in these assays?
Shn3 3UTR inh: -1; CF NFkB inh: 2; Peg3 prom inh-1: -111; HIF-2a block: -5; KKLEB tox: -1; MITF TRPM1 inh: 14

What do the screens show for `O=S(=O)(NC1CC(NS(=O)(=O)OCC(Cl)(Cl)Cl)C2CCCCC12)OCC(Cl)(Cl)Cl` (stereo not given)?
Shn3 3UTR inh: 15; CF NFkB inh: 32; Peg3 prom inh-1: 57*; HIF-2a block: -32; KKLEB tox: -1; MITF TRPM1 inh: 10; Peg3 prom inh-2: 93*

What do the screens show for `COC(CNC(=O)c1ccc2c3c(onc13)-c1ccccc1C2=O)OC`?
CF NFkB inh: -2; Peg3 prom inh-1: 102*; HIF-2a block: -169; KKLEB tox: -2; MITF TRPM1 inh: 80*; Peg3 prom inh-2: 99*

How did CN(C(=O)c1cc(S(=O)(=O)N2CCc3ccccc32)cn1C)C1CCCCC1 do in these assays?
Shn3 3UTR inh: 1; CF NFkB inh: 5; Peg3 prom inh-1: 7; HIF-2a block: -9; KKLEB tox: 9; MITF TRPM1 inh: -2

How did Cc1ccc(Cn2c(CCNc3nc(-c4ccc(Cl)c([N+](=O)[O-])c4)cs3)nc3cc(Cl)c(Cl)cc32)cc1 do in these assays?
Shn3 3UTR inh: -17; CF NFkB inh: 6; Peg3 prom inh-1: 73*; HIF-2a block: -6; KKLEB tox: -7; MITF TRPM1 inh: 3; Peg3 prom inh-2: 35

What do the screens show for `COc1ccc2c(c1OC)C(=O)N1c3ccccc3C(=O)N(c3ccc(F)cc3)C21` (stereo not given)?
Shn3 3UTR inh: 10; CF NFkB inh: 32; Peg3 prom inh-1: 46; HIF-2a block: -5; KKLEB tox: -4; MITF TRPM1 inh: 8

How did O=C(NN=Cc1ccc(Cl)cc1Cl)c1ccccc1 do in these assays?
Shn3 3UTR inh: -105; CF NFkB inh: -8; Peg3 prom inh-1: -350; HIF-2a block: -230; KKLEB tox: 1

What do the screens show for `COc1ccc2c(c1)sc1nc(-c3ccccc3)cn12`?
Shn3 3UTR inh: inconclusive; CF NFkB inh: 22; Peg3 prom inh-1: 85*; HIF-2a block: 78*; KKLEB tox: -96*; MITF TRPM1 inh: 91*; Peg3 prom inh-2: 74*

How did O=C(c1cnc(N2CCN(c3ncccn3)CC2)c2ccccc12)N1CCN(c2ncccn2)CC1 do in these assays?
Shn3 3UTR inh: 36; CF NFkB inh: -4; Peg3 prom inh-1: 60*; HIF-2a block: 7; KKLEB tox: 0; MITF TRPM1 inh: -5; Peg3 prom inh-2: 34

How did COc1ccc(/C=N/Nc2ccc([N+](=O)[O-])cc2)cc1O do in these assays?
Shn3 3UTR inh: -54; CF NFkB inh: -64; Peg3 prom inh-1: -416; HIF-2a block: -249; KKLEB tox: 9; MITF TRPM1 inh: -103

Results for O=C(c1ccco1)N1CCN(c2ncnc3c2[nH]c2ccc(Br)cc23)CC1 ?
Shn3 3UTR inh: 27; CF NFkB inh: -42; Peg3 prom inh-1: 73*; HIF-2a block: 16; KKLEB tox: 3; MITF TRPM1 inh: -6; Peg3 prom inh-2: 85*

What do the screens show for `CC(=O)Nc1sc(C)c(C)c1C(=O)OCC(=O)Nc1cccc(C)c1`?
Shn3 3UTR inh: 19; CF NFkB inh: 43; Peg3 prom inh-1: 90*; HIF-2a block: -6; KKLEB tox: -27; MITF TRPM1 inh: 3; Peg3 prom inh-2: 39

Results for Cc1ccc2cc3c(N)c4c(C)ccc(C)c4nc3nc2c1 ?
Shn3 3UTR inh: 80; CF NFkB inh: -82; Peg3 prom inh-1: 103*; HIF-2a block: -14; KKLEB tox: -12; MITF TRPM1 inh: 15; Peg3 prom inh-2: 97*

Results for O=C(OCC(=O)N1CCN(c2ccccc2)CC1)C1=COCCO1 ?
Shn3 3UTR inh: -39; CF NFkB inh: 5; Peg3 prom inh-1: -19; HIF-2a block: -31; KKLEB tox: 2; MITF TRPM1 inh: -9

How did COc1ccccc1Nc1nc(-c2sc(NC(=O)c3ccco3)nc2C)cs1 do in these assays?
Shn3 3UTR inh: 13; CF NFkB inh: 32; Peg3 prom inh-1: 70*; HIF-2a block: 7; KKLEB tox: -3; MITF TRPM1 inh: 46; Peg3 prom inh-2: 58*

What do the screens show for `CC(C)C[C@H]1CNC(=S)N1C[C@H]1CCCN1C[C@H](Cc1ccc(O)cc1)N1C[C@H](Cc2ccccc2)N(CC2CCCCC2)C1=S`?
Shn3 3UTR inh: 19; CF NFkB inh: -5; Peg3 prom inh-1: 16; HIF-2a block: -13; KKLEB tox: -4

Results for CCCNC(=O)c1ccc2snnc2c1 ?
Shn3 3UTR inh: 6; CF NFkB inh: 11; Peg3 prom inh-1: 6; HIF-2a block: 17; KKLEB tox: 1; MITF TRPM1 inh: 5

How did Cc1ccccc1N=Cc1c(O)n(-c2nccs2)c(=O)c2ccccc12 do in these assays?
Shn3 3UTR inh: -21; CF NFkB inh: -35; Peg3 prom inh-1: 1; HIF-2a block: -81; KKLEB tox: -6; MITF TRPM1 inh: 0

How did c1ccc(-c2nc(-c3ccccn3)no2)cc1 do in these assays?
Shn3 3UTR inh: 16; CF NFkB inh: -4; Peg3 prom inh-1: 76*; HIF-2a block: 33; KKLEB tox: -17; MITF TRPM1 inh: 53; Peg3 prom inh-2: 46*

How did COc1ccc(S(=O)(=O)N2CCOCC2)cc1NC(=O)CN1CCCc2ccccc21 do in these assays?
Shn3 3UTR inh: 66; CF NFkB inh: -10; Peg3 prom inh-1: 9; HIF-2a block: 19; KKLEB tox: -6; MITF TRPM1 inh: 6

Results for COc1cc(C=NO)nc(-c2ccccn2)c1 ?
Shn3 3UTR inh: 93*; CF NFkB inh: 18; Peg3 prom inh-1: 52*; HIF-2a block: 2; KKLEB tox: -16; MITF TRPM1 inh: 79*; Peg3 prom inh-2: 65*

Results for COc1cc2nc(NC(=O)c3ccc(F)cc3Cl)sc(=O)c2cc1OC ?
Shn3 3UTR inh: 10; CF NFkB inh: 9; Peg3 prom inh-1: 17; HIF-2a block: 0; KKLEB tox: -14; MITF TRPM1 inh: -28

What do the screens show for `Cc1ccc(S(=O)(=O)N(C)C)cc1NC(=O)c1cncc(Br)c1`?
Shn3 3UTR inh: 24; CF NFkB inh: 8; Peg3 prom inh-1: 55*; HIF-2a block: 26; KKLEB tox: -12; MITF TRPM1 inh: 36; Peg3 prom inh-2: 69*
